# Most compounds without a hit are left out; they make up all but 3.8% or so of the library.
# NALP1 inh = blocks the NALP1 inflammasome reconstituted in yeast. AID 2071. inhibition, % at 10 µM. hit rate 0.61% among 280,000. S. cerevisiae NALP1/ASC/caspase-1 growth, X-gal OD620, 72 h; in the data active means inhibition mostly above about 24%, no sharp cut-off; inactive means mostly below about 32%
# HSF1 activator = increases HSF-1 driven luciferase reporter signal; NIH3T3-HGL HSF-1 luciferase reporter, MG132, 8 h; 100% = twice DMSO control signal; activation, % at 9 µM; hit rate 1.7% among 300,000;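 active means mean replicate activation of at least 50% with a set share of replicates each reaching 50%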;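 further: 0% = median of the neutral control wells and 100% = twice that signal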
# p-CIP stab down = p/CIP protein destabilization; Q05BA5; F442A p/CIP-EGFP cells, EGFP fluorescence, 16 h; decrease of EGFP signal, % at 10 µM; hit rate 0.01% among 290,000;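 active means EGFP signal decrease of at least 30% at 10 µM or well 3 SD below plate mean, unless failing retest; inactive means the rest, including hits failing retest or dose response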
# Target sequence (Q05BA5 1-1403): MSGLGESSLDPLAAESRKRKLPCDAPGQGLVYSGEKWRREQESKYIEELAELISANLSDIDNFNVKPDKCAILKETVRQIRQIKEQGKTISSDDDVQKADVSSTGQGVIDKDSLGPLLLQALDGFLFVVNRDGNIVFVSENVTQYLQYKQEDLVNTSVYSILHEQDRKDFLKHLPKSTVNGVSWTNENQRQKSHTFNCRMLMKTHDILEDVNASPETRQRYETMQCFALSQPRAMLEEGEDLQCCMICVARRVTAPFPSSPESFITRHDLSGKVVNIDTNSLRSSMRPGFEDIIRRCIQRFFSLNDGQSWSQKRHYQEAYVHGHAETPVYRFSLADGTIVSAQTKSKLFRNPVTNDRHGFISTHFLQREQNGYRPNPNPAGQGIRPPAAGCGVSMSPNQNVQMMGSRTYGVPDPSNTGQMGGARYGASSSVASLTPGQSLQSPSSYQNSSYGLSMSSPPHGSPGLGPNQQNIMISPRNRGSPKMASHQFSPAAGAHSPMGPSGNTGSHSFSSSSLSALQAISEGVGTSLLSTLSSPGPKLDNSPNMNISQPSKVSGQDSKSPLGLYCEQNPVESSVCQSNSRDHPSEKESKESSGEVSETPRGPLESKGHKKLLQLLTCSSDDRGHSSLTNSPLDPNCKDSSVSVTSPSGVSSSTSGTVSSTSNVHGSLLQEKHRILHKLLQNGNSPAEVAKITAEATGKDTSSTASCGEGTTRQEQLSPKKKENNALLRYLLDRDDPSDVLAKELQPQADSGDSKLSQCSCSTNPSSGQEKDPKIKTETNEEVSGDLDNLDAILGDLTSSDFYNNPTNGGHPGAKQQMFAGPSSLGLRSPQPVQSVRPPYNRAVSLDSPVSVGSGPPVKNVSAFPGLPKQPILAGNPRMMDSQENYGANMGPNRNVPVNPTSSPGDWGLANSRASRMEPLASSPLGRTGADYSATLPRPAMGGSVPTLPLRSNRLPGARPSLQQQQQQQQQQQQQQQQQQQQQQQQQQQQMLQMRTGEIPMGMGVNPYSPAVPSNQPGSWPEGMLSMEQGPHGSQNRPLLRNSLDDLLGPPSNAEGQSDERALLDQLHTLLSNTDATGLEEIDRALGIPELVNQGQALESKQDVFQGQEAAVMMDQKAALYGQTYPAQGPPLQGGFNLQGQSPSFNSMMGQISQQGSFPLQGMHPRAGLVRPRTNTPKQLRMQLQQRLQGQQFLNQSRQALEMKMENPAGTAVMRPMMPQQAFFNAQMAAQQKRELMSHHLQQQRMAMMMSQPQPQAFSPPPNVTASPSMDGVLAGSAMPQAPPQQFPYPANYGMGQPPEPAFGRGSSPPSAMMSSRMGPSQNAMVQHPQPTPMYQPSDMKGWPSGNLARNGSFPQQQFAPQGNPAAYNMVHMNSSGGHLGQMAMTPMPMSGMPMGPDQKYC
# HSF1 inhib = HSF1 inhibition. NIH3T3-HGL HSE-luciferase, MG132-induced, luminescence 8 h; active compounds read low. activity change, negative = inhibition, % at 7.5 µM (by protocol). hit rate 0.77% among 300,000. AID 2098;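 active means more than half of replicate wells show activity change below -50%, luminescence cut by over half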;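 further: luciferase reports HSF-1 transcriptional activity via heat shock element; 0% = median of DMSO wells and -100% = zero luminescence signal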
# HSP90 refold inh = blocks HSP90-mediated luciferase refolding in reticulocyte lysate | hit rate 0.91% among 290,000 | Rabbit reticulocyte lysate, luciferase refolding luminescence, 3 h | AID 1789 | inhibition, % at 5.6 µM;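 active means inhibition above the screen-wide mean plus 3 SD, computed separately per campaign, cut at about 16% in these data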;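 further: 0% = DMSO wells and 100% = 60 µM geldanamycin wells; inhibitors lower the luminescence because luciferase stays unfolded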
# Hsp70 activator = switches on Hsp70 transcription; HeLa Hsp70 promoter luciferase reporter, luminescence; scaled: vehicle 0, proteasome-inhibitor control 100%; activation, % at 10 µM; hit rate 0.04% among 200,000; AID 1203;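 active means activation above the mean across all tested compounds plus 3 SD, cutoff set per campaign, cut at about 5.5% in these data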;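 further: 100% = MG132 at 30 µM as the positive control and 0% = DMSO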
# * hit, by the source's call; nt = no result shown.
SMILES,NALP1 inh,HSF1 activator,p-CIP stab down,HSF1 inhib,HSP90 refold inh,Hsp70 activator
COc1ccc(C(=S)Nc2ccc(N(C)C)cc2)cc1,-19.6,59.6*,-5.9,28.9,0.0,-0.1
O=C(NCCCN1CCOCC1)c1cc(-c2ccc(Cl)c(Cl)c2)on1,11.2,-1.0,10.0,-0.1,-1.3,nt
O=C(NC1CC1)c1nc(Cn2ccc([N+](=O)[O-])n2)no1,-19.2,13.8,-31.2,-4.6,-5.4,nt
CC(=O)Nc1cc(OC(C)=O)c2nonc2c1OC(C)=O,-17.0,nt,-5.5,nt,84.7*,-0.4
O=C(CN1C(=O)NC2(CCCC2)C1=O)NCCN1C(=O)S/C(=C\c2ccccc2F)C1=O,nt,55.2*,nt,14.1,nt,nt
C[C@@H](NC(=O)C(=O)c1c[nH]c2ccccc12)c1ccccc1,nt,7.5,nt,-5.5,nt,nt
CN(CCC#N)C(=O)COC(=O)c1ccccc1C(=O)c1ccc(Cl)c([N+](=O)[O-])c1,1.9,15.9,4.2,13.8,0.5,-0.1
COc1cccc(NC(=O)N2CCCC2C(=O)NC(C)C)c1 (stereo not drawn),33.1,-69.9,-4.8,-62.6*,2.6,-0.2
O=C(c1ccc(N2CCOCC2)cc1[N+](=O)[O-])N1CCOCC1,33.9*,-4.0,3.0,-2.1,-1.0,-0.2
Cc1cc(=O)oc2c(C(=O)/C=C\c3cccs3)c(O)ccc12,24.3,61.2*,-6.0,34.1,1.7,-0.3
CCN(C(=O)COC(=O)c1c2c(nc3ccccc13)/C(=C/c1ccccc1)CC(C)C2)C1CCS(=O)(=O)C1 (stereo not drawn),40.2,83.9*,-6.5,49.5,-5.2,-0.2
O=C(O)CCNC(=O)c1ccc(NC(=O)Cc2ccc(Cl)cc2)cc1,-3.8,-9.6,-0.1,-3.4,-3.4,-0.2
CC(C)=CC(=O)Nc1ccc(Cl)cc1,27.9,50.9*,0.2,27.3,-2.9,0.0
CN(C)c1ccc(N=c2sc3ccccc3n2C)cc1,-3.0,109.5*,-12.7,70.5,-7.5,0.0
C=C(C)CNC(=S)Nc1nc2c(cc1C(=O)OCC)CCCC2,8.8,59.8*,-1.1,35.9,-2.5,-0.6
Cc1ccc([N+](=O)[O-])cc1NC(=O)c1ccc2c(c1)OCO2,-7.4,3.5,-3.4,2.2,0.7,0.4
Cc1nn(C(C)C(=O)c2cccc(Cl)c2)c(C)c1[N+](=O)[O-] (stereo not drawn),10.1,-0.2,1.4,-3.2,-2.1,0.1
Oc1c(C2=NCCNC(C(F)(F)F)=C2)ccc2ccccc12,4.9,81.1*,11.6,61.1,-3.6,0.6
Cc1ccc(C2(C)NC(=O)N(CC(=O)Nc3ccc(Cl)c(S(=O)(=O)N4CCCCC4)c3)C2=O)cc1 (stereo not drawn),nt,9.8,nt,6.2,nt,nt
CCN(Cc1ccccc1)C1CCN(Cc2ccc(SC)cc2)CC1,27.8*,7.0,-16.8,1.2,-1.9,0.1
Nc1ncnc2c(C3OC(CO)C(O)C3O)c[nH]c12 (stereo not drawn),nt,90.8*,nt,90.8*,nt,nt
COc1ccc(CN2CCN(CC(O)Cn3c4ccccc4c4ccccc43)CC2)cc1 (stereo not drawn),61.7*,0.4,-3.2,2.5,-1.5,-0.6
CC(Oc1ccc(Cl)cc1Cl)C(=O)NCCCN1CCOCC1 (stereo not drawn),41.2*,1.9,-1.0,-3.1,-1.7,-0.1
CSc1sc(C(=O)NCC2CC2)cc1S(=O)(=O)C(C)C,nt,2.3,9.8,9.8,1.7,nt
CCN1CCN(Cc2c(O)ccc3c2O/C(=C\C=C\c2ccccc2)C3=O)CC1,17.0,-6.1,14.7,13.2,5.7,-0.2
SMILES,NALP1 inh,HSF1 activator,p-CIP stab down,HSF1 inhib,HSP90 refold inh,Hsp70 activator
COc1cc(-c2nc3cnccn3c2Nc2ccc(C)cc2)ccc1O,4.0,-9.3,-5.6,-10.5,-1.1,0.0
CCc1ccc(NC(=O)CN(c2ccccc2)S(=O)(=O)N(C)C)cc1,9.9,60.4*,-8.6,12.7,0.4,-0.1
COc1ccc2cc(/C=C/C(=O)N3CCN(CC(=O)N4CCCCCC4)CC3)ccc2c1,0.0,61.4*,-16.2,22.4,-2.0,nt
O=C(c1cnccn1)N(Cc1ccco1)C1(C(=O)NC2CCCC2)CCCCC1,9.4,0.0,-0.7,3.2,4.0,-0.2
COc1ccccc1C(=O)NCCCNC(=O)c1cnccn1,2.8,-12.4,8.8,-3.0,-1.3,nt
N/C(=N\OC(=O)Oc1ccccc1)c1cccc([N+](=O)[O-])c1,26.0,3.3,-17.5,-7.2,-0.7,-0.1
